Measured values taken from article PMC4336329 (PLoS ONE, 2015).
About 14,000 (4.5%) of roughly 310,000 compounds showed an effect of 50% or more. Effects have a minus sign here. This excerpt belongs to a sample that is enriched for strong results.

The compounds below were run against human ether-à-go-go-related gene (hERG) potassium channel (human, UniProt Q12809) (assay: primary screen, population patch clamp on CHO cells stably expressing hERG; higher = less effect of the substance).
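Note: peak tail current of the secondary pulse compared with the same well before compound.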

human ether-à-go-go-related gene (hERG) potassium channel, sequence (Q12809 whole entry, looked up): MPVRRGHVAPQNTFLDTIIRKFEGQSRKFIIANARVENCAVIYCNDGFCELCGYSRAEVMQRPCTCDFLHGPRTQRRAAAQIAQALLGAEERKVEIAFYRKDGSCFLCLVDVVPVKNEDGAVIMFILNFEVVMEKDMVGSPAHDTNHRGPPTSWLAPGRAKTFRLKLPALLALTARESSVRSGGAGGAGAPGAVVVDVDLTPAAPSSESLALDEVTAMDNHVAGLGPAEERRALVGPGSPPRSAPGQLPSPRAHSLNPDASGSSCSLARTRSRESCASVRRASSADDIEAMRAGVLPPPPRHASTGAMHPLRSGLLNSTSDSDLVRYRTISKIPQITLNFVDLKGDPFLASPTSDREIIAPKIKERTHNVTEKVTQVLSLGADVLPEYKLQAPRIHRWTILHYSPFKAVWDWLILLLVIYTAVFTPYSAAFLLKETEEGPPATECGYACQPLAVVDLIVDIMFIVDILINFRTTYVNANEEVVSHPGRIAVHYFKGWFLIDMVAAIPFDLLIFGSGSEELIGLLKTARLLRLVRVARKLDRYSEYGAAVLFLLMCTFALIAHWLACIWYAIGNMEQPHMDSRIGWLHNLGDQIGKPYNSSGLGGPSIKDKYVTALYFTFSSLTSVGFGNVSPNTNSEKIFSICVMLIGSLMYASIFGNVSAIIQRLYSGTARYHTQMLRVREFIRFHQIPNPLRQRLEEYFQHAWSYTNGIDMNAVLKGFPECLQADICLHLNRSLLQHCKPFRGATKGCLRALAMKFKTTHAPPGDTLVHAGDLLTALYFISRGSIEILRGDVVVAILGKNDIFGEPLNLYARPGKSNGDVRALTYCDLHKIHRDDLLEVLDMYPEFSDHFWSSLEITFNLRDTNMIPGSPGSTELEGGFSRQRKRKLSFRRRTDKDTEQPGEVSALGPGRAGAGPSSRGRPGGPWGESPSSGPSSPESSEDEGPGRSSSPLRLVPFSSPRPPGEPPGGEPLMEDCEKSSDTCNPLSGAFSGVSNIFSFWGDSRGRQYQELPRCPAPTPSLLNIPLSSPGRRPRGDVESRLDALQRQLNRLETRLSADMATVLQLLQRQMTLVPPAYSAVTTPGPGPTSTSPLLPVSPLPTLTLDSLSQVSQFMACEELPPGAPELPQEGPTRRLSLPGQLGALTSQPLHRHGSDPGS

Structure (SMILES) | hERG current change (%, negative = inhibition) at 10uM [%]
CCn1c(SCC(=O)Nc2cc(C)on2)nnc1-c1ccccc1 | -3.05
CCC(C)(C)NC(=O)C(c1ccc(F)cc1)N(Cc1ccc(OC)cc1)C(=O)c1cnccn1 (centres unmarked) | -11.8
Cc1ccc(CN=c2c([N+](=O)[O-])nn(-c3cccc(C)c3)n2O)cc1 | -32.7
Cc1cccc(CN2CCOCCS2(=O)=O)c1 | 10.2
COc1ccc(N2CCN(C(=O)Cc3ccc(C)cc3)CC2)cc1 | -6.07
CCCCn1nc(C(=O)N(CCOC)c2c(N)n(CCCC)c(=O)[nH]c2=O)c2ccccc2c1=O | 6.16
CCc1c(C)nc2cc(-c3cccc(Br)c3)[nH]n2c1=O | -3.6
C/C(CC(=O)N1CCCC1)=N\NC(=O)c1cc2ccccc2cc1O | 4.98
O=C(Nc1cccc(-n2cnnn2)c1)c1cccnc1 | 4.53
CCOc1ccccc1CN1CCC(n2nccc2NC(=O)CCc2ccccc2)CC1 | -38.6
CS(=O)(=O)NCCCCNc1ccc(C(F)(F)F)cc1[N+](=O)[O-] | -56.8
O=C(O)c1ccccc1NCCO | 33.8
COc1ccc(OC)c(S(=O)(=O)Nc2c(F)cccc2F)c1 | 16
Cc1ccc2[nH]c(=O)c(CN3CCCCC3)c(-c3ccccc3)c2c1 | -53.6
NC(=O)CC(NC(=O)c1ccc(Br)cc1)c1ccc(N2CCCCCC2)c([N+](=O)[O-])c1 (centres unmarked) | -7.79
CCOC(=O)c1sc(NS(=O)(=O)c2cc(C)ccc2C)nc1C | 10.4
CCOC(=O)C1(CCOc2ccccc2)CCN(Cc2cccn2-c2cccnc2)CC1 | -51.8
COc1cc(/C=N\NC(=O)c2cccnc2)ccc1OC(=O)c1ccccc1Cl | -7.3
CCOC(=O)c1cnc2ccc(Br)cc2c1NCCO | -9.88
CCN(CC)CCOC(=O)C(c1ccccc1)c1ccccc1.Cl | -52.2
COc1ccccc1NC(=O)C(C)N1CCN(C/C=C/c2ccccc2)CC1 (centres unmarked) | -74.5
NC(=O)C1(N2CCCCC2)CCN(C(=O)c2ccc(C#CC3(O)CCCCC3)cc2)CC1 | -6.21

Structure (SMILES) | hERG current change (%, negative = inhibition) at 10uM [%]
N#CC1=C(Nc2ccccc2)SC=C(c2ccc(F)cc2)N=C1N1CCOCC1 | -10.8
CCCC/C(O)=C1\C(=O)CC(C)(C)CC1=NCCCCCC(=O)O | 7.59
CCOC(=O)C1(CCCc2ccccc2)CCN(S(=O)(=O)N(C)C)CC1 | -4.73
CC1CCN(C(=O)c2ccc([N+](=O)[O-])o2)CC1 | 4.53
Cc1ccc2cccnc2c1NC(=S)NC(=O)c1ccccc1 | 17
O=C(CCC(=O)N1CCN(C(=O)c2ccco2)CC1)c1ccc(F)cc1 | -66.7
CCOC(=O)c1ccc([N+](=O)[O-])cc1NC(C)=O | 3.85
CCCCCn1c(=O)c(C(=O)Nc2ccccc2N)c(O)c2ccccc21 | 21.4
CS(=O)(=O)Nc1ccc(S(=O)(=O)N2CCCC2)cc1 | 8.49
O=C(CCC(=O)N1CCOCC1)c1ccc(F)cc1 | 36.5
Cc1nn(CC(=O)NCC(C)c2ccccc2)c(=O)c2cc3occc3n12 (centres unmarked) | -3.5
COc1ccc(Cn2c(N)c(C#N)c3nc4ccccc4nc32)cc1 | 11.2
CCN1CCCC1Cn1cnc2c([nH]c3ccc(C)cc32)c1=O (centres unmarked) | -70
O=C(CNC(=O)c1ccc(Br)o1)NCc1ccccc1 | 6.66
CN(C)c1ccc(NC(=O)CN2C3CCCC2CC(NC(=O)c2ccccc2)C3)cc1 (centres unmarked) | -65.3
COc1ccccc1CNC(=O)c1cc(-c2ccccc2)nn1CC1CC(c2cccnc2)=NO1 (centres unmarked) | -71.2
CC1CCCCC1NCC(=O)NCc1ccc(F)cc1.O=C(O)C(=O)O (centres unmarked) | -8.33
CC1(C)CC(O)CC(C)(C)N1CC(O)COCCOc1ccc(Br)cc1 (centres unmarked) | -42.4
COc1ccccc1NS(=O)(=O)c1ccc(Cl)c(NC(=O)c2sc3cc(Cl)ccc3c2Cl)c1 | 22.1
CCc1nnc(NC(=O)CSc2nnc(-c3ccco3)n2CC)s1 | 13.7
Cc1cccc(NC(=O)CN2C(=O)S/C(=C\c3cc(C)n(C)c3C)C2=O)c1 | -10.7
CCc1ccccc1NC1c2ccccc2C(=O)N1c1cc(C)ccn1 (centres unmarked) | -1.18
